Drawing on PubChem BioAssay AID651951 (The Scripps Research Institute Molecular Screening Center, 2012), this text covers inhibition for nine compounds.

The campaign covered roughly 2,400 compounds. About 1,100 (46%) were called active. The set was probably picked from earlier hits. The list is a sample of the results. Unmarked numbers belong to inactive results.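 Rule for the calls: active = inhibition above the run cutoff, the mean inhibition of all test compounds plus 3 SD (cut at about 49% in these data); inactive = the rest.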

The target in this assay is Trace amine-associated receptor 1 (Homo sapiens) (UniProt Q96RJ0). In words: loss of beta-PEA response after agonist pre-exposure – cell-based, fluorescence, tachyphylaxis, counter-screen for TAAR1 agonist project, confirmation (AID 651951).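 Note: beta-PEA stimulus applied at its EC80; loss of beta-PEA calcium signal after compound pretreatment read as receptor desensitization; 0% = DMSO with beta-PEA at EC80 and 100% = DMSO alone without agonist.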 The following applies: CHO RD-HGA16 hTAAR1, Fluo-8 calcium, at 3 µM, stronger effect = higher value. In general terms: The purpose of a counterscreen is to sort out artefacts and off-target activity.
Trace amine-associated receptor 1 (Homo sapiens), sequence (Q96RJ0 whole entry, looked up): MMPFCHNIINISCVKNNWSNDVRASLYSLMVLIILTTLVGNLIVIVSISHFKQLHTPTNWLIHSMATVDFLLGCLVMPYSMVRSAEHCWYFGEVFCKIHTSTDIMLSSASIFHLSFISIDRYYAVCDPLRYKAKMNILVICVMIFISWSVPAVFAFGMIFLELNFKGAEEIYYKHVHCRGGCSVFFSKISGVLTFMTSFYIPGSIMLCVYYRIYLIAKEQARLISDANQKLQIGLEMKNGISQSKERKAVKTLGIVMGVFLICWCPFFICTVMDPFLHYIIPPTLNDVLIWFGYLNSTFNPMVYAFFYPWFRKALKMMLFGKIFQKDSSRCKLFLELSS
One may read the inhibition as how much of the control response was suppressed. With `c1ccc(CCNC2CCCCCC2)cc1`, the inhibition was 91% (active). `CCC(=NCCc1ccccc1)c1c(O)n(C2CCCCC2)c(=O)[nH]c1=O`: the inhibition is 55.8% (active). In the case of `CC(Cc1ccccc1)NC=O` (centres undefined) it was 78.2% (active).

For `Clc1ccc2nc3c(c(-c4ccccc4)c2c1)CNCC3`, the inhibition is 39.3%. On to `CCCCC(=O)N/N=C/c1c(O)n(CC)c(=S)n(CC)c1=O`, for which the inhibition was 88% (active). For the compound `COc1ccc(Br)cc1CNCCc1cccc(Cl)c1`, the inhibition is 40%. `Cc1cccc(N2C(=O)NC(=O)/C(=C\c3cnn(-c4ccccc4)c3)C2=O)c1`: the inhibition is 54.4% (active). `NCC(O)c1ccc(O)cc1` (centres undefined): the inhibition is 53.1% (active). In the case of `O=C1NC(=O)N(Cc2ccco2)C(=O)/C1=C\c1ccc(-c2ccc(F)cc2)o1` it was 42.5%.
